# Assay outcomes deposited in PubChem BioAssay by National Center for Advancing Translational Sciences (NCATS).
# IMPase Li inh: IMPase inhibition in cells with lithium potentiation; AID 1457; 0.35% of 210,000 active; Potency, µM (top dose mostly 59.4 µM), without a hit: top-dose activity, negative = IMPase inhibition, most hits filed as inhibitors; CHO-M1 cells, IP1 TR-FRET (IP-One), carbachol + lithium;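 also: IP1 builds up when IMPase is blocked and the TR-FRET signal falls; potency is read from the fitted curve at half-maximal effect; plate controls were basal vehicle for no effect and high inhibitor control for full effect; nearly all actives have a fitted effect of over 50% in size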
#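 Steps: plate 2000 CHO-M1 cells per well and culture 16–30 h; add compound and lithium; incubate 30 min, 37C; add d2-IP1 tracer and Eu cryptate anti-IP1 antibody in lysis buffer; read after 10 min at room temperature.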
# PNC assembly inh: blocks assembly of the perinucleolar compartment | PC3M PTB-GFP, PNC prevalence imaging, 16 h; stronger effect = lower value | 3.1% of 140,000 active | AID 2417 | activity change (PNC), negative = inhibition, % at 10 µM;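 active = readout at or below -70, meaning at least 70% loss of cells showing the perinucleolar compartment, a nuclear body marking cancer cells; inconclusive = readout between -30 and a set limit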;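 also: plate controls were DMSO wells for no effect and camptothecin positive control wells for full effect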
#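 PC3M cells stably expressing PTB-GFP, 750–1000 cells/well, treated 16 h at 37 °C with compound (23 nl of library stock), in duplicate. After paraformaldehyde fixation and Hoechst stain, imaged at 20x; PNC prevalence scored by image analysis.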
# IMPase inh: cell-permeable inhibitors of inositol monophosphatase (IMPase); P97697; CHO-M1 cells, IP1 accumulation, HTRF TR-FRET ratio; inhibition (IP1 accumulation), % at 46.1 µM; 120,000 tested, under 10 active; AID 901; active = well fitted curve in the direction sought with a large enough effect in the signal ratio, not every such curve was filed as active; inconclusive = small, poorly fitted or top-dose-only effect, or a change in a side signal; inactive = no such curve, though single readings can be large or run the other way; the % refers to the signal ratio;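 also: cells stimulated with carbachol in lithium chloride buffer; plate controls were DMSO basal wells for no effect and reference inhibitor wells for full effect; higher means more IMPase inhibition seen as more IP1 and lower FRET ratio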
#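 Measured: the HTRF emission ratio (665/620 nm) plus the 620 nm donor channel, each fitted to the Hill equation to give AC50. Cells were CHO-M1 given compounds up to 46 uM and a 30 min carbachol stimulation at 37C.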
# 12-hLO inh: blocks human 12-lipoxygenase activity | purified 12-hLO, xylenol orange hydroperoxide absorbance | 0.12% of 150,000 active | Potency, µM (doses to about 57.1 µM), without a hit: top-dose activity change, negative = inhibition, most hits filed as inhibitors; also: potency is read from the fitted curve at half-maximal effect; nearly all actives have a fitted effect of over 55% in size
# Target sequence (P18054 whole entry, looked up): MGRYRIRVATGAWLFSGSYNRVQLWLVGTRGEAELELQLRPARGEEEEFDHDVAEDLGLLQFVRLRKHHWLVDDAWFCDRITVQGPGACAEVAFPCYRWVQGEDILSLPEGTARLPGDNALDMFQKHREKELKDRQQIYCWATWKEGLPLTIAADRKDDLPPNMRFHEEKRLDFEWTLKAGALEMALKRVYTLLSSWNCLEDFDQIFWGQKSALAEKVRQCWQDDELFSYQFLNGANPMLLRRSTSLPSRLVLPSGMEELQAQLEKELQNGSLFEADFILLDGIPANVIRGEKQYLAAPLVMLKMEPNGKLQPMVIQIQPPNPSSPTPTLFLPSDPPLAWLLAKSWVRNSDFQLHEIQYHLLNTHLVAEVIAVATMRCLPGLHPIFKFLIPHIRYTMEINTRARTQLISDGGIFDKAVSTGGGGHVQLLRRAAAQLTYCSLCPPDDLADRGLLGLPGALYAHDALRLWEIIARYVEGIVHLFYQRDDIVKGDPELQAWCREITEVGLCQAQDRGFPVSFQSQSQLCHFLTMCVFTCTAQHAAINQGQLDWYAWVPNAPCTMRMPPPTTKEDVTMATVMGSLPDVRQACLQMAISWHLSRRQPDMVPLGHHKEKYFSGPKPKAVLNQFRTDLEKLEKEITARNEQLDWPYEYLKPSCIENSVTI
#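 Purified human 12hLO (150 nM), preincubated 15 min with compound, then 40 uM arachidonic acid for 30 min, room temperature, Hepes pH 7.0 with 0.01% Triton X-100. Hydroperoxide detected by ferrous iron/xylenol orange; 573/405 nm absorbance ratio gives reaction progress.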
# An asterisk follows results filed as active; ? = inconclusive; . = not tested or not shown; [ ] = another dose, or the depositor's remark. The entries come from a sample that favours hits as a whole. Unless noted, calls follow the shape of the dose curve; as a rule, active = well fitted curve in the direction sought with a large enough effect; inconclusive = small, poorly fitted or top-dose-only effect, or another doubt; inactive = no such curve, though single readings can be large; an effect the other way counts as inactive or inconclusive. Unless noted, % is scaled to controls: 0 for no effect and ±100 for the full control effect.
SMILES,IMPase Li inh,PNC assembly inh,IMPase inh,12-hLO inh
N#Cc1cnn(-c2nc3sc4c(c3c(=O)[nH]2)CCCC4)c1N,2%,17,-9,0%
O=S1(=O)CCC(NC(=S)N2CCOCC2)C1 (stereo unspecified),-8%,-102*,.,-2%
COCCCn1c(SCC(=O)Nc2ccc(C(=O)OC)cc2)nc2ccccc2c1=O,7%[38.3 µM],-117*,-6,-18%
O=C(CSc1nc(Nc2ccccc2)nc(N2CCOCC2)n1)N1CCCC1,25%[38.3 µM],?,-2,7%
CCOC(=O)c1ccc(N2C(=O)c3n[nH]c(C)c3C2c2ccc(OC)cc2)cc1 (stereo unspecified),-2%[38.3 µM],?,12,-29%
CCCCc1nc2c(c3c1C[C@H](C)OC3)CN(S(=O)(=O)c1c(C)noc1C)CC2,4%,.,.,-2%[11.4 µM]
Cc1nc(-c2coc3c(O)c(O)ccc3c2=O)cs1,45%,.,.,.
Cc1cc(OCC(=O)NC(C)C)cc(C)c1Cl,-2%,-100*,-9,2%
N#CCc1ccc(C(=O)c2ccccc2)s1,7%[38.3 µM],-82*,-13[1.84 µM],1%
Cc1nnc(SCC(=O)N2CC(=O)Nc3ccccc32)s1,-3%,.,.,.
CC(=O)Nc1nn(C)c2nc(C)cc(C)c12,-6%,.,.,.
N#Cc1c2c(c(-c3ccccc3Cl)[nH]c1=S)CCCC2,10µM*,.,.,.
CCOC(=O)c1c(C)oc2ccc(N(C(C)=O)S(=O)(=O)c3c(C)cc(C)cc3C)cc12,.,.,3,.
Cc1nn(-c2ccccc2)c(Cl)c1C(=O)Nc1nnc(C2CCCC2)s1,17%[38.3 µM],-85*,7,-6%
O=C(O)Cn1nnc(-c2cccs2)n1,-9%[38.3 µM],10,5,-6%
O=C(c1ccncc1)N1CCN(C(=O)c2ccco2)CC1,12%[38.3 µM],-4,14,0%
O=C(CSc1nc(O)cc(=O)[nH]1)C1CC1,-8%[38.3 µM],-123*,0,4%
COc1cc2oc(=O)c(Br)c(C)c2c(OC)c1OC,13µM*,-15,?,1%
O=C(NC1CCCC1)C(c1cccs1)N(Cc1ccco1)C(=O)Cn1nnc(-c2cccs2)n1 (stereo unspecified),15%,?,-1,2%
COC(=O)CCCC(=O)Nc1ccc(Cl)c(Cl)c1,7%,-100*,-5,4%
COc1ccc(C(=O)OCC(=O)NCc2ccc3c(c2)OCO3)cc1[N+](=O)[O-],6%,-107*,2,-1%
O=C(CCCn1c(=O)[nH]c2cc(Cl)ccc2c1=O)NCC1CCCO1 (stereo unspecified),5%,-119*,10,2%
COc1cc(CCNc2ccc3nnc(-c4ccccc4)n3n2)cc(OC)c1OC,-9%,47,.,-1%
COc1ccc(C2C(C(=O)NCCN(C)C)c3cc(OC)c(OC)cc3C(=O)N2C)cc1OC (stereo unspecified),3%,-81*,-3,3%
Cc1cc(C)c2nc(SCC(=O)N3CC(=O)Nc4ccccc43)c(C#N)cc2c1,9%,-104*,9,-2%
SMILES,IMPase Li inh,PNC assembly inh,IMPase inh,12-hLO inh
COc1cccc(C2=NOC(C(=O)Nc3cccnc3)C2)c1 (stereo unspecified),-2%[38.3 µM],38,-1,-8%
CCCCCCCCCCCCCCC1CO1 (stereo unspecified),3%,.,.,-1%
CCOc1ccc(S(=O)(=O)NCc2ccccn2)cc1,20%[38.3 µM],-111*,-5,4%
OC[C@@H]1[C@@H](c2ccc(Cl)cc2)C(c2cccc(Cl)c2)=NN1c1ccccc1,-9%,.,.,-10%[0.00818 µM]
CCOC(=O)C1CCCN(c2cc(C)nc3cc(-c4ccc(Cl)cc4)nn23)C1 (stereo unspecified),15%,-100*,2,6%
CCOC(=O)N1N=C(c2ccc(C)cc2)CC1(O)C(F)(F)F (stereo unspecified),0%,?,3,-9%
Cc1ccsc1C(=O)N1CC(=O)Nc2ccccc21,-31%[38.3 µM],?,3,-4%
CCCn1c(SCC(=O)N2CCCCC2)nnc1-c1ccccn1,7%,.,.,.
O=C(O)C1CCCN1S(=O)(=O)c1ccc2ccccc2c1 (stereo unspecified),-11%,-100*,3,7%
Cc1cc(C)cc(OCC(=O)Nc2ccc3c4c(cccc24)CC3)c1,-20%[38.3 µM],9,3,-1%
CCOC(=O)N1CCC(NC(=O)C2CCCN(Cc3nc(-c4cccc(Cl)c4)oc3C)C2)CC1 (stereo unspecified),16%[38.3 µM],-10,17,-3%
COc1ccc(OCC(=O)NC(=S)Nc2ccc3c4c(cccc24)CC3)cc1,7.1µM*,-11,.,-2%
CNC(=S)N1CCN(c2cccc(OC)c2)CC1,-6%[38.3 µM],49,1,2%
C=C1C2c3ccccc3C(CC2(C)O[Si](C)(C)C)N1C(=O)OC (stereo unspecified),-1%,.,.,-3%[11.4 µM]
CCOc1cc(Cl)c(NC(=O)CC)cc1OCC,0%,-114*,.,-4%
Cc1ccccc1OCC(O)Cn1nnc2ccccc21 (stereo unspecified),3%,-100*,3,-1%
CC(C)(C)NC(=O)CN(Cc1ccc(F)cc1)C(=O)Cn1nnc(-c2ccc(F)cc2)n1,-7%,.,.,.
c1ccc(-c2cc3c(N4CCOCC4)ncnc3s2)cc1,3%[38.3 µM],-97*,5,5%
CCOC(=O)Cn1c(=N)n(CCOc2cccc(C)c2)c2ccccc21,2%,-97*,2,0%
c1c[nH]cn1,-16%,.,.,-3%
Cc1ccc(C(=O)C2=C(O)C(=O)N(CCCn3ccnc3)C2c2ccc(OC(C)C)cc2)o1 (stereo unspecified),14µM*,?,?,-15%
COc1ccc(Cl)cc1NC(=O)c1nc2nc(C)cc(C(F)F)n2n1,-2%[38.3 µM],23,0,-2%
c1cncc(N=c2scc(-c3cccc4ccccc34)n2CCCn2ccnc2)c1,16%,-92*,.,0%
Cn1c(/C(C#N)=C(\O)COc2ccc3ccccc3c2)nc2ccccc21,7.1µM*,?,6,-3%
OC[C@H](CCc1c[nH]c2ccccc12)c1c[nH]c2ccccc12,-15%,.,.,?
SMILES,IMPase Li inh,PNC assembly inh,IMPase inh,12-hLO inh
C=CCOC(=O)N[C@@H](Cc1ccccc1)/C(C(=O)OC)=C(\C)NCc1ccccc1,22%,.,.,.
CC(C(=O)NCCN1C(=O)S/C(=C\c2cccnc2)C1=O)N1C(=O)c2ccccc2C1=O (stereo unspecified),4%,-105*,.,-2%
O=[N+]([O-])c1c(C(Cl)Cl)nn(-c2ccc(Cl)cc2)c1N1CCCCC1,6%,-113*,.,-2%
NC(=O)CNc1n[nH]c(=S)[nH]c1=O,0%,.,.,.
CCCCCc1nnc(NC(=O)Cn2cnc3ccccc3c2=O)s1,-1%,-111*,1,-1%
COc1ccc(NC(=O)CCC(=O)c2ccc(-c3ccccc3)cc2)cc1,32µM*,?,-15,1%
CCOc1c2ccc(C(=O)NCCc3ccc(C)cc3)cc2nn1CC,1%[38.3 µM],-113*,3,4%
Cc1cc(=O)c2cccc(Br)c2[nH]1,-11%,-100*,-8,4%
COC(=O)c1ccc2c(=O)n(CCCN3CCOCC3)c(=S)[nH]c2c1,-6%[38.3 µM],-7,-15,1%
